The panel holds about 83,000 compounds, 20% with a hit somewhere; the sample as a whole holds those more often.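 48-hour exposure, single concentration, 96-well plates; percent growth endpoint where 0 means no net growth. Active: below 10.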 Active and inactive are the calls of the source.
Assays:
Assay in all cases: NCI-60 one-dose screen, 48 h (100 = growth as untreated, 0 = no growth, -100 = all killed)
Conditions in all cases: 10 µM unless noted
NCI-H23 lung = test system: NCI-H23 lung
NCI-H226 lung = test system: NCI-H226 lung
NCI-H322M lung = test system: NCI-H322M lung
HOP-62 NSCLC = test system: HOP-62 NSCLC
NCI-H460 lung = test system: NCI-H460 lung
HOP-92 NSCLC = test system: HOP-92 NSCLC
NCI-H522 lung = test system: NCI-H522 lung
A549/ATCC NSCLC = test system: A549/ATCC NSCLC
786-0 renal = test system: 786-0 renal
COLO 205 colon = test system: COLO 205 colon
DU-145 prostate = test system: DU-145 prostate
K-562 leukemia = test system: K-562 leukemia
MDA-MB-231 breast = test system: MDA-MB-231 breast
RXF 393 renal = test system: RXF 393 renal
SF-268 CNS = test system: SF-268 CNS
SF-295 CNS = test system: SF-295 CNS
SF-539 CNS = test system: SF-539 CNS
UACC-257 melanoma = test system: UACC-257 melanoma
M14 melanoma = test system: M14 melanoma

Measured: growth

COc1c(N)c2c(c([N+](=O)[O-])c1OC)C(=O)OC2
inactive: NCI-H23 lung 120% | NCI-H226 lung 110% | NCI-H322M lung 99.8% | HOP-62 NSCLC 107% | NCI-H460 lung 113% | HOP-92 NSCLC 92.3% | NCI-H522 lung 98.6% | A549/ATCC NSCLC 96.1% | 786-0 renal 102% | COLO 205 colon 116% | DU-145 prostate 116% | K-562 leukemia 119% | MDA-MB-231 breast 115% | RXF 393 renal 112% | SF-268 CNS 106% | SF-295 CNS 107% | SF-539 CNS 104% | UACC-257 melanoma 102% | M14 melanoma 109%

Cc1ccc2[nH]cc(-c3nc(-c4cn(C)c5ncccc45)cs3)c2c1
inactive: NCI-H23 lung 74.7% | NCI-H226 lung 74.2% | NCI-H322M lung 101% | HOP-62 NSCLC 105% | NCI-H460 lung 91.4% | HOP-92 NSCLC 74.6% | NCI-H522 lung 86.5% | A549/ATCC NSCLC 75.5% | 786-0 renal 91.3% | COLO 205 colon 97.9% | DU-145 prostate 97.7% | K-562 leukemia 59.4% | MDA-MB-231 breast 83.4% | RXF 393 renal 100% | SF-268 CNS 97% | SF-295 CNS 77.9% | SF-539 CNS 93.8% | UACC-257 melanoma 94% | M14 melanoma 80%

CC1c2ccccc2N(S(=O)(=O)c2ccccc2)C1C (centres undefined)
inactive: NCI-H23 lung 89.4% | NCI-H226 lung 88.4% | NCI-H322M lung 102% | HOP-62 NSCLC 95.4% | NCI-H460 lung 115% | HOP-92 NSCLC 86.8% | NCI-H522 lung 76.9% | A549/ATCC NSCLC 92% | 786-0 renal 102% | COLO 205 colon 97.6% | DU-145 prostate 102% | K-562 leukemia 34.1% | MDA-MB-231 breast 91.2% | RXF 393 renal 88% | SF-268 CNS 102% | SF-295 CNS 94.9% | SF-539 CNS 104% | UACC-257 melanoma 93.6% | M14 melanoma 77.6%

O=C(O)c1cccc2c1C(=O)N(c1ccc3c(c1)Cc1ccccc1-3)C2=O
inactive: NCI-H23 lung 122% | NCI-H226 lung 111% | NCI-H322M lung 111% | HOP-62 NSCLC 112% | NCI-H460 lung 117% | HOP-92 NSCLC 109% | NCI-H522 lung 92.3% | A549/ATCC NSCLC 98.6% | 786-0 renal 107% | COLO 205 colon 121% | DU-145 prostate 116% | K-562 leukemia 105% | MDA-MB-231 breast 113% | RXF 393 renal 110% | SF-268 CNS 117% | SF-295 CNS 121% | SF-539 CNS 110% | UACC-257 melanoma 109% | M14 melanoma 119%

Cn1cc(-c2csc(-c3cn(C(=O)OC(C)(C)C)c4ccc(Br)cc34)n2)c2cccnc21
inactive: NCI-H23 lung 92.2% | NCI-H226 lung 101% | NCI-H322M lung 88.9% | HOP-62 NSCLC 99.2% | NCI-H460 lung 62.3% | HOP-92 NSCLC 98.7% | NCI-H522 lung 96.3% | A549/ATCC NSCLC 78.5% | 786-0 renal 99.9% | COLO 205 colon 86% | DU-145 prostate 108% | K-562 leukemia 97.6% | MDA-MB-231 breast 75.3% | RXF 393 renal 88.5% | SF-268 CNS 94.7% | SF-295 CNS 79.8% | SF-539 CNS 106% | UACC-257 melanoma 114% | M14 melanoma 104%

O=C(/C=C/c1cccc(O)c1)c1ccccc1O
inactive: NCI-H23 lung 86.8% | NCI-H226 lung 98.2% | NCI-H322M lung 98.4% | HOP-62 NSCLC 94.4% | NCI-H460 lung 88.2% | HOP-92 NSCLC 68.6% | A549/ATCC NSCLC 96.6% | 786-0 renal 103% | COLO 205 colon 104% | DU-145 prostate 83.2% | K-562 leukemia 80% | MDA-MB-231 breast 80.3% | RXF 393 renal 89.9% | SF-268 CNS 94.2% | SF-295 CNS 98.6% | SF-539 CNS 102% | UACC-257 melanoma 86.8% | M14 melanoma 96.4%
active: NCI-H522 lung -37.3%

c1ccc2c(-c3nc(-c4c[nH]c5ncccc45)cs3)c[nH]c2c1
inactive: NCI-H23 lung 97.5% | NCI-H226 lung 97.9% | NCI-H322M lung 91.1% | HOP-62 NSCLC 83.2% | NCI-H460 lung 115% | HOP-92 NSCLC 65.7% | NCI-H522 lung 85.2% | A549/ATCC NSCLC 100% | 786-0 renal 93.4% | COLO 205 colon 66.3% | DU-145 prostate 112% | K-562 leukemia 106% | MDA-MB-231 breast 79.9% | RXF 393 renal 116% | SF-268 CNS 111% | SF-295 CNS 119% | SF-539 CNS 99.3% | UACC-257 melanoma 109% | M14 melanoma 99.8%

Cn1cc(-c2csc(-c3c[nH]c4ccccc34)n2)c2cccnc21
active: NCI-H522 lung 5.06% | COLO 205 colon 9.57% | SF-295 CNS 6.62% | SF-539 CNS -1.15%
inactive: NCI-H23 lung 30.3% | NCI-H226 lung 60.3% | NCI-H322M lung 56.1% | HOP-62 NSCLC 45.5% | NCI-H460 lung 14.6% | HOP-92 NSCLC 49.5% | A549/ATCC NSCLC 40.3% | 786-0 renal 45.7% | DU-145 prostate 16.5% | K-562 leukemia 18.9% | MDA-MB-231 breast 48.3% | RXF 393 renal 12.6% | SF-268 CNS 45.4% | UACC-257 melanoma 64.6% | M14 melanoma 23.8%

CC(=O)O[C@H]1CC[C@@]2(C)C(=CC[C@@H]3[C@@H]2CC[C@]2(C)C(=O)N(O)C(=O)C[C@@H]32)C1
inactive: NCI-H23 lung 68% | NCI-H226 lung 107% | NCI-H322M lung 91.9% | HOP-62 NSCLC 68.5% | NCI-H460 lung 60.8% | HOP-92 NSCLC 93% | NCI-H522 lung 75.5% | A549/ATCC NSCLC 86.9% | 786-0 renal 81.1% | COLO 205 colon 112% | DU-145 prostate 86.9% | K-562 leukemia 49.9% | MDA-MB-231 breast 97.9% | RXF 393 renal 74% | SF-268 CNS 91.7% | SF-295 CNS 98.9% | SF-539 CNS 105% | UACC-257 melanoma 106% | M14 melanoma 96.4%

Cn1cc(-c2nc(-c3cn(C)c4ncccc34)cs2)c2ccccc21
active: NCI-H522 lung -1.88% | M14 melanoma 8.62%
inactive: NCI-H23 lung 43.6% | NCI-H226 lung 66.9% | NCI-H322M lung 58.5% | HOP-62 NSCLC 36.1% | NCI-H460 lung 16.7% | HOP-92 NSCLC 75.3% | A549/ATCC NSCLC 38.8% | 786-0 renal 39.3% | COLO 205 colon 32.8% | DU-145 prostate 58.9% | K-562 leukemia 12.6% | MDA-MB-231 breast 48.6% | RXF 393 renal 35.5% | SF-268 CNS 45.4% | SF-295 CNS 20.7% | SF-539 CNS 27.6% | UACC-257 melanoma 60.6%

Cn1cc(-c2nc(-c3c[nH]c4ncccc34)cs2)c2cc(F)ccc21
active: K-562 leukemia 6.15%
inactive: NCI-H23 lung 40.8% | NCI-H226 lung 62.3% | NCI-H322M lung 35.1% | HOP-62 NSCLC 65.3% | NCI-H460 lung 24.6% | HOP-92 NSCLC 13.3% | NCI-H522 lung 22% | A549/ATCC NSCLC 36.3% | 786-0 renal 41.3% | COLO 205 colon 49.4% | DU-145 prostate 64.4% | MDA-MB-231 breast 20% | RXF 393 renal 43.8% | SF-268 CNS 44.4% | SF-295 CNS 19.9% | SF-539 CNS 53.9% | UACC-257 melanoma 53.3% | M14 melanoma 20.5%

CCOC(=O)c1ccc2c(c1)[n+](=O)c(C(=O)C1CCCS1)c(C(F)(F)F)n2[O-] (centres undefined)
active: NCI-H23 lung -87% | NCI-H226 lung -54.9% | NCI-H322M lung -87.6% | HOP-62 NSCLC -90.6% | NCI-H460 lung -73.7% | HOP-92 NSCLC -83.6% | NCI-H522 lung -83.3% | A549/ATCC NSCLC -94.9% | 786-0 renal -92.3% | COLO 205 colon -84.8% | DU-145 prostate -96.5% | K-562 leukemia -52.6% | MDA-MB-231 breast -76.8% | RXF 393 renal -92.3% | SF-268 CNS -89.6% | SF-295 CNS -88% | SF-539 CNS -83.8% | UACC-257 melanoma -90.4% | M14 melanoma -96.6%

C/C(=N\NC(=O)C(C)SC(C)C(=O)N/N=C(\C)c1cccnc1)c1cccnc1 (centres undefined)
inactive: NCI-H23 lung 103% | NCI-H226 lung 106% | NCI-H322M lung 104% | HOP-62 NSCLC 106% | NCI-H460 lung 104% | HOP-92 NSCLC 114% | NCI-H522 lung 77.4% | A549/ATCC NSCLC 108% | 786-0 renal 115% | COLO 205 colon 107% | DU-145 prostate 111% | K-562 leukemia 91.9% | MDA-MB-231 breast 109% | RXF 393 renal 130% | SF-268 CNS 108% | SF-295 CNS 116% | SF-539 CNS 104% | UACC-257 melanoma 113% | M14 melanoma 111%

Clc1ccc2[nH]cc(-c3nc(-c4c[nH]c5ncccc45)cs3)c2c1
active: UACC-257 melanoma 9.88%
inactive: NCI-H23 lung 51.7% | NCI-H226 lung 63% | NCI-H322M lung 59.1% | HOP-62 NSCLC 54.1% | NCI-H460 lung 19% | HOP-92 NSCLC 43.5% | NCI-H522 lung 46.5% | A549/ATCC NSCLC 21.7% | 786-0 renal 27.6% | COLO 205 colon 18.3% | DU-145 prostate 42.1% | K-562 leukemia 13.1% | MDA-MB-231 breast 37.9% | RXF 393 renal 45.5% | SF-268 CNS 61.7% | SF-295 CNS 19.4% | SF-539 CNS 70.5% | M14 melanoma 20.1%

Cn1c2c(c3ccc(Cl)cc31)-n1cccc1C2=O
inactive: NCI-H23 lung 95.2% | NCI-H226 lung 99.3% | NCI-H322M lung 85.4% | HOP-62 NSCLC 107% | NCI-H460 lung 92.9% | HOP-92 NSCLC 81.8% | NCI-H522 lung 71.3% | A549/ATCC NSCLC 75.1% | 786-0 renal 80.9% | COLO 205 colon 90.4% | DU-145 prostate 88.6% | K-562 leukemia 107% | MDA-MB-231 breast 87.5% | RXF 393 renal 91.8% | SF-268 CNS 92.3% | SF-295 CNS 105% | SF-539 CNS 94.7% | UACC-257 melanoma 106% | M14 melanoma 109%

Cn1cc(-c2nc(-c3c[nH]c4ncccc34)cs2)c2ccccc21
inactive: NCI-H23 lung 63.4% | NCI-H226 lung 85.7% | NCI-H322M lung 52.6% | HOP-62 NSCLC 92.9% | NCI-H460 lung 35.8% | HOP-92 NSCLC 42.6% | NCI-H522 lung 84% | A549/ATCC NSCLC 90.6% | 786-0 renal 90.5% | COLO 205 colon 85.9% | DU-145 prostate 99.9% | K-562 leukemia 65.5% | MDA-MB-231 breast 42.9% | RXF 393 renal 84.3% | SF-268 CNS 99.3% | SF-295 CNS 98% | SF-539 CNS 99.9% | UACC-257 melanoma 95.5% | M14 melanoma 81.1%

From PubChem BioAssay (NCI)
